# Screening results from PubChem.
# DAX1 inh-1: DAX1 (NR0B1) inhibitors, primary screen, cell-based, HEK293, Gal4-DAX1, luciferase luminescence; Nuclear receptor subfamily 0 group B member 1 (Homo sapiens), P51843; HEK293 Gal4-DAX1 luciferase reporter; inhibition, % at 6.75 µM; hit rate 0.99% among 340,000; AID 504766, 2011;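 active = inhibition above the mean over all tested compounds plus 3 SD, cut at about 4.2% in these data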;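 note: 0% = DAX1-transfected cells with DMSO and 100% = empty-vector control cells with DMSO; inhibition shows as a rise in luminescence from relieved DAX1 repression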
# Target sequence (P51843 207-470 limits assumed): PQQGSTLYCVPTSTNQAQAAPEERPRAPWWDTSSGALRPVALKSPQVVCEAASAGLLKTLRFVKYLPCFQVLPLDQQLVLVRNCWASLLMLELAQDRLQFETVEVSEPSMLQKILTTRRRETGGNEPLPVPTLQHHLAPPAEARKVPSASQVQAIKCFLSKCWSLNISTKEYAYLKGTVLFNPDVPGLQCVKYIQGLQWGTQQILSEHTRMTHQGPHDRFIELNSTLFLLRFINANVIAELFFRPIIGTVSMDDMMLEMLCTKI
# hgDAF-12 ag: H. glycines DAF-12 receptor agonists, primary screen, cell-based, luminescence, HEK293, GAL4 fusion, UAS-luciferase; HEK293 GAL4-hgDAF12 UAS-luciferase reporter, agonist luminescence; normalized to butyrate control; hit rate 1.8% among 370,000; activation, % at 6.8 µM; Nuclear hormone receptor DAF-12 (Heterodera glycines), GAL4 fusion;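 active = activation above a cutoff set at the mean of all screened compounds plus 3 SD, cut at about 10% in these data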;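 note: 0% = DMSO wells and 100% = sodium butyrate wells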
# hcDAF-12 act: H. contortus DAF-12 nuclear receptor activators, primary screen, cell-based, luminescence, HEK293, lit1-tk-luc reporter. HEK293 hcDAF-12 lit1-tk-luc reporter; 0% DMSO, 100% Δ7-dafachronic acid. hit rate 1.4% among 370,000. AID 652067, 2013. activation, % at 6.8 µM;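 active = activation above the mean of all tested compounds plus 3 SD, cut at about 5.5% in these data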;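 note: 100% = response to 3 µM Δ7-dafachronic acid high control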
# DAX1 inh-2: DAX1 (NR0B1) inhibitors on StAR promoter, primary screen, cell-based, luminescence, SF-1 (NR5A1), full-length DAX-1; HEK293T StAR-luciferase reporter, SF-1/DAX-1 repression relief; inhibition, % at 6.8 µM; hit rate 1.1% among 370,000; AID 652010, 2013;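 active = inhibition above the mean over all tested compounds plus 3 SD, cut at about 3.6% in these data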;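 note: 0% = DAX-1 cells with DMSO and 100% = cells lacking DAX-1 with DMSO; higher inhibition means more luminescence from relief of DAX-1 repression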
# ssDAF12 agonist: S. stercoralis DAF-12 nuclear receptor activators, primary screen, cell-based, luminescence, HEK293, GRIP1 co-expression, lit1-tk-luc | HEK293 ssDAF-12/GRIP1 lit1-tk-luc reporter; % of 3 µM dafachronic acid response | hit rate 1% among 370,000 | AID 652126, 2013 | activation, % at 6.8 µM | Nuclear hormone receptor DAF-12 (Strongyloides stercoralis);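 active = activation above the mean over all tested compounds plus 3 SD, cut at about 0.9% in these data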;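 note: 0% = DMSO-only wells and 100% = 3 µM delta7-dafachronic acid wells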
# * hit, by the source's call; x = no result shown. Sampled rows, rich in hits. Any-hit rate of the full collection: about 4.1%.
SMILES,DAX1 inh-1,hgDAF-12 ag,hcDAF-12 act,DAX1 inh-2,ssDAF12 agonist
CCOc1ccc(CC(=O)C2C(=O)CCCC2=O)cc1OCC,0.0,x,x,x,x
N#Cc1c(SCC(=O)Nc2ccccc2)nsc1SCC(=O)Nc1ccccc1,2.1,3.1,1.6,0.5,23.3*
COC(=O)[C@H](Cc1ccccc1)NC(=O)[C@H]1C[C@@]2(N3CCCC3)c3ccccc3N(C(=O)OC(C)(C)C)[C@H]2N1C(=O)OC(C)(C)C,x,-3.0,1.7,0.0,-1.7
CCc1ccc2oc(-c3ccc(NC(C)=O)cc3)nc2c1,3.0,10.8*,5.8*,1.8,1.1*
CCOc1ccc(C(=O)NC2C(=O)N3C(C(=O)O)=C(COC(C)=O)CSC23)cc1OCC (centres undefined),-1.4,1.2,-0.1,4.4*,-0.9
Oc1cc(O)cc(C=Cc2ccc(O)c(O)c2)c1,x,9.8,4.4,4.3*,0.1
C[C@@H]1CN([C@@H](C)CO)C(=O)CCCn2nncc2CO[C@H]1CN(C)S(=O)(=O)c1ccc(F)cc1,-0.7,-0.7,0.3,0.0,-1.0
NS(=O)(=O)c1ccc(CCNC(=O)CSc2nnc3ccccn23)cc1,1.7,-0.3,1.6,0.5,-1.1
COc1ccc(S[C@]2(C(=O)N(C)C)CC(=O)N(c3ccsc3)[C@@H]2c2ccc(OC)cc2)cc1,x,3.3,-1.3,-1.3,-1.5
c1ccc(-n2nnc(-c3cccnc3)n2)cc1,3.4,11.4*,3.6,0.8,-0.1
Nc1nc(=O)n(C2OC(CO)C(O)C2O)cc1F (centres undefined),x,-5.6,-2.3,-3.9,-1.7
CCOC(=O)CN1C(=O)[C@]2(OCCC=C[C@H]2C)c2c(Br)cccc21,x,2.6,-0.5,0.7,-1.6
COc1ccc(-c2cc3c(=O)n(CC(=O)NCc4cccnc4)ncn3n2)cc1,-1.1,10.7*,6.1*,3.8*,0.1
COc1ccc(CNc2nc3ccccc3s2)cc1OC,-1.1,1.8,0.6,-0.2,-1.3
COc1ccc(C2c3[nH]c4ccccc4c3C[C@H]3C(=O)N(c4ccccc4C(=O)N4CCC[C@H]4C(=O)O)C(=O)N23)cc1 (some centres undefined),5.2*,1.0,5.1,0.9,-0.1
CCOC(=O)c1[nH]c2ccccc2c1NC(=O)Nc1ccc(OC)cc1,0.7,1.5,4.2,0.5,0.9*
CC(=O)c1ccc(OCC(=O)Nc2ccccc2C(=O)NC2CC2)cc1,0.8,0.0,-0.4,0.2,-0.9
CCOC(=O)C1=C(N)n2c(s/c(=C/c3ccco3)c2=O)=C(C(=O)OC)C1c1ccco1 (centres undefined),1.6,0.9,-1.2,-1.7,-1.1
CC(OC(=O)c1ccccn1)C(=O)Nc1ccc2c(c1)OCCO2 (centres undefined),1.1,11.1*,0.1,-2.5,-1.1
Cc1ccc2c(=O)n3c(nc2c1)C(Cc1ccccc1)NC(=O)c1cc2ccccc2cc1-3 (centres undefined),-0.3,-1.1,1.4,2.3,1.2*
CCOc1cccc(=O)c2c(C)n(CC(=O)c3ccccc3)c(C)c12,-0.5,-1.8,-1.6,-1.0,-2.2
CN(CCc1ccccn1)c1ccccc1,0.5,12.0*,6.2*,0.3,0.0
O=c1n(Cc2ccccc2)c(O)c2n1Cc1ccccc1N=C2c1ccc(C(F)(F)F)cc1,x,4.4,3.8,-0.3,0.6
O=C(NCCCN1CCCC1=O)c1cc(-c2ccc3c(c2)OCO3)nc2ccccc12,-0.3,-3.1,1.6,-0.4,1.0*
Cc1c(NC(=O)COC(=O)c2ccccc2Cl)c(=O)n(-c2ccccc2)n1C,0.1,1.9,-1.6,-0.6,-0.9
SMILES,DAX1 inh-1,hgDAF-12 ag,hcDAF-12 act,DAX1 inh-2,ssDAF12 agonist
CC(CN1CCCCC1)NC(=O)c1cc(-c2ccccn2)nc2ccc(Cl)cc12 (centres undefined),0.2,-0.3,0.2,-0.2,-1.2
Clc1nc2ccccc2nc1-c1ccccc1,1.5,-0.1,-0.6,0.5,-1.6
Nc1cc(C(F)(F)F)ccc1Nc1ccccc1,-0.3,1.0,0.6,0.2,0.9*
COc1ccc2c(c1)Cc1sc(NC(=O)c3ccco3)nc1-2,2.3,6.9,4.5,2.3,-0.3
NCCCn1c(C(=O)c2cc(Cl)c(N)c(Cl)c2)c2ccc(C(F)(F)F)cc2[n+]1[O-],2.2,0.6,6.5*,0.0,0.5
O=C(Nc1ccc(Br)cc1)N1CCCC(O)C1 (centres undefined),0.4,3.1,0.3,1.5,-1.5
Oc1ccc2ccccc2c1CNc1ccccc1,-0.6,5.5,3.2,0.1,1.7*
Cc1cccc(C)c1NC(=S)/C(=C(\[O-])c1cccs1)[n+]1ccccc1,-0.3,2.3,5.8*,-0.5,0.1
Cc1cc(C(=O)CSc2nnc(-c3ccncc3)n2-c2ccccc2)c(C)n1C,7.4*,-1.5,-2.2,-1.7,-1.3
CNC(=S)N=Nc1c(O)[nH]c2ccccc12,-0.4,0.0,5.6*,-0.7,-1.0
Cc1cc(C(=O)N/N=C/c2c[nH]c3ccccc23)cs1,0.6,7.8,4.2,0.3,0.8
O=C(Nc1ccc2c(c1)OCO2)c1cnn2cccnc12,1.9,10.0,5.7*,3.3,-1.2
Cc1ccc(C(=O)Nc2ccc(N3CCCCC3)cc2)cc1,4.2,6.2,2.0,2.0,0.2
O=C(NCCc1ccccc1)C1CCN(C(=O)c2ccc([N+](=O)[O-])cc2)CC1,0.2,4.7,0.7,-0.8,0.9*
Fc1ccc(N2CCN(c3nc(-c4ccco4)cc(C(F)(F)F)n3)CC2)cc1,0.1,-0.4,2.4,-0.2,-1.2
O=C(NC1CCCCC1)N1CCc2ccccc2C1,1.3,12.9*,1.6,2.2,-1.1
Cc1ccc(OCC(=O)Nc2ccc(F)cc2)c([N+](=O)[O-])n1,7.0*,10.0,4.5,2.9,-0.5
CN(CC(=O)Nc1ccc(F)cc1)C(=O)COC(=O)CN1C(=O)NC2(CCCC2)C1=O,-0.2,-0.3,5.8*,0.7,-0.7
CCOC(=O)N1CCN(C(=O)C[C@@H]2C(=O)N(CCc3ccc(Cl)cc3)/C3=C/CCCCC[C@@]32C(=O)OCC)CC1,x,-5.5,-3.0,-0.6,-1.4
CCOC(=O)C(Nc1ccc2ccccc2c1)C(=O)OCC,-0.1,5.5,5.7*,0.3,0.3
COc1ccc(C(=O)/C=C/Nc2ccc(C)cn2)cc1OC,2.1,9.5,2.7,4.0*,-0.2
O=C1OCC2=C1C(c1ccccc1)CC(=O)N2c1ccc(F)cc1 (centres undefined),0.5,11.7*,-1.0,1.1,-1.4
CC1Oc2ccccc2OC1C(=O)Nc1ccccn1 (centres undefined),-0.3,2.6,6.3*,0.2,0.2
CN(Cc1ccco1)C(=O)[C@@H](Cc1ccccc1)NC(=O)[C@H]1O[C@@H](n2ccc(=O)[nH]c2=O)[C@H](O)[C@@H]1O,x,-1.6,0.4,0.7,-1.6
CCOC(=O)c1nn(-c2ccc(C)c(C)c2)cc1O,2.2,12.9*,4.7,2.6,-0.7
